We go through three molecules from PubChem BioAssay AID1159580 (chemical genetic matrix, 2015).

This assay in a line: chemical genetic growth profiling, strain panel (AID 1159580).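 Further: tested at 20 µM; growth read once vehicle control cultures reached saturation at 30 °C; 1 = growth at the plate median or of vehicle wells; lower values mean less growth of the strain.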 The following applies: growth OD.
The mark [1] stands for this setting: S. cerevisiae deletion strains, locus YAL013W, strain DEP1, active compounds read low.
Where [2] appears, read: S. cerevisiae deletion strains, locus YBR229C, strain ROT2, active compounds read low.
Setting [3] is: S. cerevisiae deletion strains, locus YDL101C, strain DUN1, active compounds read low.
[4] abbreviates: S. cerevisiae deletion strains, locus YDR150W, strain NUM1, active compounds read low.
The mark [5] stands for this setting: S. cerevisiae deletion strains, locus YEL061C, strain CIN8, active compounds read low.
[6] abbreviates: S. cerevisiae deletion strains, locus YGR078C, strain PAC10, active compounds read low.
Where [7] appears, read: S. cerevisiae deletion strains, locus YHR030C, strain SLT2, active compounds read low.
Setting [8] is: S. cerevisiae deletion strains, locus YHR087W, strain rtc3, active compounds read low.
The mark [9] stands for this setting: S. cerevisiae deletion strains, locus YJR043C, strain POL32, active compounds read low.
The mark [10] stands for this setting: S. cerevisiae deletion strains, locus YJR075W, strain HOC1, active compounds read low.
Setting [11] is: S. cerevisiae deletion strains, locus YLR039C, strain RIC1, active compounds read low.
Where [12] appears, read: S. cerevisiae deletion strains, locus YLR058C, strain SHM2 (second series), active compounds read low.
The mark [13] stands for this setting: S. cerevisiae deletion strains, locus YLR085C, strain ARP6, active compounds read low.
Where [14] appears, read: S. cerevisiae deletion strains, locus YLR262C, strain YPT6, active compounds read low.
Where [15] appears, read: S. cerevisiae deletion strains, locus YML094W, strain GIM5, active compounds read low.
Setting [16] is: S. cerevisiae deletion strains, locus YMR219W, strain ESC1, active compounds read low.
The mark [17] stands for this setting: S. cerevisiae deletion strains, locus YMR263W, strain SAP30, active compounds read low.
[18] abbreviates: S. cerevisiae deletion strains, locus YNL128W, strain TEP1, active compounds read low.
Where [19] appears, read: S. cerevisiae deletion strains, locus YNL153C, strain GIM3, active compounds read low.
Where [20] appears, read: S. cerevisiae deletion strains, locus YNL298W, strain CLA4 (second series), active compounds read low.
Where [21] appears, read: S. cerevisiae deletion strains, locus YNL322C, strain KRE1, active compounds read low.
Where [22] appears, read: S. cerevisiae deletion strains, locus YNR030W, strain Alg12, active compounds read low.
Setting [23] is: S. cerevisiae deletion strains, locus YPL055C, strain LGE1, active compounds read low.
[24] abbreviates: S. cerevisiae deletion strains, locus YPL241C, strain CIN2, active compounds read low.
[25] abbreviates: S. cerevisiae deletion strains, locus YPR135W, strain CTF4, active compounds read low.
Where [26] appears, read: S. cerevisiae strains, strain wild type, active compounds read low.

The whole screen tested about 5,500 compounds, of which about 2,000 (36%) were called active. Another 18% or so got no clear call; they are omitted. Some of the results follow. Unmarked numbers belong to inactive results. No stated cut-off is given here; in the data, active means normalized growth mostly below about 0.91 (no sharp cut-off); inconclusive means no clear call, values can overlap the other calls; inactive means mostly above about 0.92.

Regarding `Cc1onc(-c2ccccc2)c1C(=O)On1c(-c2ccccc2)nc2ccccc2c1=O`, the normalized growth is 0.963 under setting [1]; 0.988 under setting [2]; 0.944 under setting [3]; 0.922 (active) (S. cerevisiae deletion strains, locus YDL134C, strain PPH21, active compounds read low); 0.902 under setting [4]; 0.933 under setting [5]. Moreover, the normalized growth by setting is: under setting [6], 0.953; under setting [7], 0.196 (active); under setting [8], 1.05; under setting [9], 0.987; under setting [10], 0.92; under setting [11], 0.236 (active). Moreover, the normalized growth under setting [12] was 0.979; the normalized growth under setting [13] is 0.537 (active); the normalized growth under setting [14] is 0.21 (active); the normalized growth under setting [15] was 0.934; the normalized growth under setting [16] is 0.953; the normalized growth under setting [17] is 0.932. Besides, the normalized growth is 0.961 under setting [18]; 1 under setting [19]; 0.816 (active) under setting [20]; 0.928 (active) under setting [21]; 0.852 (active) under setting [22]; 0.63 (active) (S. cerevisiae deletion strains, locus YOL006C, strain TOP1, active compounds read low). In addition, the normalized growth is, setting by setting: under setting [23], 0.973; under setting [24], 0.82 (active); under setting [25], 0.368 (active); under setting [26], 0.888 (active).

Consider `CC(=O)c1ccccc1OC(=O)c1c(-c2c(Cl)cccc2Cl)noc1C`, for which the normalized growth by setting is: under setting [1], 0.996; under setting [2], 0.994; (S. cerevisiae deletion strains, locus YCL061C, strain MRC1, active compounds read low) 0.996; under setting [3], 1.02; under setting [4], 0.882; under setting [5], 1.01. Also, the normalized growth is 1.01 under setting [6]; 0.998 (S. cerevisiae deletion strains, locus YGR229C, strain SMI1, active compounds read low); 0.834 under setting [7]; 0.988 under setting [8]; 0.984 under setting [9]; 1.01 under setting [10]. The normalized growth was 0.995 (S. cerevisiae deletion strains, locus YKL190W, strain CNB1, active compounds read low); 0.923 under setting [11]; 1 under setting [12]; 0.985 under setting [13]; 0.935 under setting [14]; 1.04 under setting [15]. Moreover, the normalized growth by setting is: under setting [16], 1; under setting [17], 0.991; under setting [18], 1; under setting [19], 1; under setting [20], 1.02; under setting [21], 1.01. Further, the normalized growth was 1 under setting [22]; 1.02 under setting [23]; 0.996 under setting [24]; 1.12 under setting [25]; 1.01 under setting [26].

In the case of `CC(=O)NCCc1ccc(O)c(-c2c(O)c(O)c3c(c2O)C(=O)c2c(cc(O)c(C(=O)O)c2C(=O)O)C3=O)c1`, the normalized growth reads like this: under setting [7], 1; (S. cerevisiae deletion strains, locus YHR079C, strain IRE1, active compounds read low) 1.01; (S. cerevisiae deletion strains, locus YJL095W, strain BCK1, active compounds read low) 0.992; (S. cerevisiae deletion strains, locus YJR066W, strain TOR1, active compounds read low) 0.931; (S. cerevisiae deletion strains, locus YLR113W, strain HOG1, active compounds read low) 1.01; (S. cerevisiae deletion strains, locus YNL183C, strain NPR1, active compounds read low) 0.924. Also, the normalized growth was 1.03 (S. cerevisiae deletion strains, locus YOR231W, strain MKK1, active compounds read low) and 1.04 (S. cerevisiae deletion strains, locus YPL256C, strain CLN2, active compounds read low).
